# Results filed as inconclusive are left out. Where a call stands in place of a potency, no number is given. A number with no mark means an inactive call. Active and inactive are the calls of the source. Calls come from the whole dose curve; as a rule, active = well fitted inhibition curve with a large enough effect; inconclusive = small, poorly fitted or top-dose-only effect; inactive = no such curve, though single readings can be large or run the other way.
# Assay: NS1 protein of Zika virus - qHTS assay to identify small molecule inhibitors in human HEK 293 cells (AID 1347053); note: nearly all actives have a fitted effect of over 55% in size
# Conditions: HEK293 ZIKV MR766 infection, NS1 TR-FRET, 24 h; series mostly up to 46.1 µM
# From the text: National Center for Advancing Translational Sciences [NCATS]
# Johns Hopkins University School of Medicine
# The non-structural 1 (NS1) protein of zika virus is known to associate with the viral replication complex. This cell-based TR-FRET ZIKV NS-1 assay measures the increased NS-1 protein in human HEK 293 cells after a 24-hour Zika virus infection by a TR-FRET assay readout. A decrease in the Time-resolved fluorescence energy transfer (TR-FRET) signal in this assay by small molecule treatment indicates an inhibitory effect of the small molecule on the expression of Zika virus NS1 correlating with Zika virus replication.
# HEK 293 cells were cultured in EMEM (ATCC, Cat. # 30-2003) medium with 10% fetal bovine serum (GE healthcare Life Sciences, Cat. # SH30071.03), and 1% Pen/Strep (Gibco, Cat. # 15140-122). Cells were seeded in the assay plate and incubated at 37 C with 5% CO2 for 20 hours. Compounds were added to cells and incubated for one hour before addition of ZIKV MR766 strain solution to cells (MOI = 0.5). After an incubation at 37 C for 24 hours, the reagent mixture of TR-FRET ZIKV NS1 assay using two anti-ZIKV NS1 antibodies was added to assay plates. The TR-FRET signals in assay plates were measured using an Envision plate reader (PerkinElmer). Data were normalized by using the cell-containing wells without ZIKV as a negative control (0% NS-1) and wells containing ZIKV infected cells as a positive control (100% NS-1 level).
# Potency is the fitted concentration of half-maximal effect.
SMILES,Potency,"activity change, negative = inhibition"
CC(=O)OCC(=O)[C@H]1CC[C@H]2[C@@H]3CCC4=CC(=O)CC[C@]4(C)[C@H]3CC[C@]12C,inactive,
NCCNc1cccc2ccccc12,inactive,
CC(CNC1CCCCC1)OC(=O)c1ccccc1 (stereo not given),inactive,
C[C@@H](O)[C@H]1C(=O)N2C(C(=O)O)=C([C@H]3CCCO3)S[C@H]12,inactive,
Oc1ccc(Cl)cc1Cc1cc(Cl)ccc1O,inactive,
CCN(CC)CCOC(=O)C(Cc1cccc2ccccc12)CC1CCCO1 (stereo not given),inactive,
OCCOCCN1CCN(C2=Nc3ccccc3Sc3ccccc32)CC1,inactive,
CO[C@]12C[C@@H](COC(=O)c3cncc(Br)c3)CN(C)[C@@H]1Cc1cn(C)c3cccc2c13,inactive,
NC(=O)c1ccccc1O,inactive,
NS(=O)(=O)c1cc(C(=O)O)cc(N2CCCC2)c1Oc1ccccc1,inactive,
CCCCC(CC)CN1CN(CC(CC)CCCC)CC(C)(N)C1 (stereo not given),inactive,
CCN1CCCC(OC(=O)C(c2ccccc2)c2ccccc2)C1 (stereo not given),inactive,
CCN(CC)CCOC(=O)C1(c2ccccc2)CCCC1,inactive,
CC(=O)Nc1ccc(OCC(O)CNC(C)C)cc1 (stereo not given),inactive,
CC(C)[N+](C)(C)CC(O)COc1cccc2ccccc12 (stereo not given),inactive,
CCOC(=O)c1ccc(N)cc1,inactive,
CC(C)n1c(/C=C/[C@@H](O)C[C@@H](O)CC(=O)O)c(-c2ccc(F)cc2)c2ccccc21,inactive,
O=C(CCN1CCN2CCCC2C1)N1c2ccccc2Sc2ccc(Cl)cc21 (stereo not given),inactive,
CN(C)C(=O)Nc1ccc(Cl)c(Cl)c1,inactive,
CC(=O)Nc1ccc(S(=O)(=O)Nc2ccc([N+](=O)[O-])cc2)cc1,inactive,

SMILES,Potency,"activity change, negative = inhibition"
COc1ccc(-c2cc(C(F)F)nn2-c2ccc(S(N)(=O)=O)cc2)cc1F,inactive,
CCCCCCCCCCC[C@@H](C[C@@H]1OC(=O)[C@H]1CCCCCC)OC(=O)[C@H](CC(C)C)NC=O,inactive,
CCC(C(=O)OCCOCCN(CC)CC)c1ccccc1 (stereo not given),inactive,
NCCNC(=O)c1ccc(Cl)cn1,inactive,
Nc1nc(Cl)nc2c1ncn2[C@@H]1O[C@H](CO)[C@@H](O)[C@@H]1F,4.47 µM (active),
CCNC(=O)NCc1cccc(Cl)c1,inactive,
O=C(N/N=C/c1ccc([N+](=O)[O-])o1)c1ccc(O)cc1,inactive,
CCCCCCCCCCCCCCC[C@H](O)[C@@H](N)CO,inactive,
CC(C)[C@@H]1CC[C@@H](C)CC1=O,inactive,
N[C@H](C(=O)O)[C@@H](O)c1ccc(O)c(O)c1,inactive,
N/C(=N\N=C\c1ccc(Cl)cc1)N/N=C/c1ccc(Cl)cc1,inactive,
N=C(N)N1CCc2ccccc2C1,,-16.4% [at 4.81 µM]
CN1CCC[C@@H]1CCO[C@](C)(c1ccccc1)c1ccc(Cl)cc1,inactive,
CC[C@]12CCCN3CCc4c(n(c5ccccc45)C(=O)C1)[C@@H]32,inactive,
NC(=S)N/N=C/c1cccnc1,inactive,
Cl/C(=C\n1cncn1)c1ccc(Cl)cc1Cl,inactive,
CCOc1ccccc1C(N)=O,inactive,
O=C(O)c1ccc(S(=O)(=O)N(Cl)Cl)cc1,inactive,
FC1(F)C(F)(F)C(F)(F)C2(F)C(F)(F)C(F)(F)C(F)(F)C(F)(F)C2(F)C1(F)F (stereo not given),inactive,
CCCCOC(=O)CC(CC(=O)OCCCC)(OC(C)=O)C(=O)OCCCC,inactive,
